Results from PubChem BioAssay (NCATS).
Results filed as inconclusive are left out. Active and inactive are the calls of the source. The call rests on the fitted dose curve; in most records, active means well fitted inhibition curve with a large enough effect; inconclusive means small, poorly fitted or top-dose-only effect; inactive means no such curve, though single readings can be large or run the other way.

Assay: P-glycoprotein substrates identified in KB-3-1 adenocarcinoma cell line, qHTS therapeutic library screen (AID 1346986); further: nearly all actives have a fitted effect of over 60% in size;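 further: potency is for cytotoxicity meaning loss of cell viability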
Settings: KB-3-1 parental cells viability, CellTiter-Glo, 72 h; series mostly up to 44.5 µM; activity change, negative = cytotoxicity: at the top concentration
Procedure, shortened: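 KB-3-1 parental cells and P-gp-overexpressing KB-8-5-11 (colchicine omitted during assay) plated at 500 cells/well, dosed in dose-response, incubated 72 h at 37 degree C. CellTiter-Glo luminescence read; KB-8-5-11 also tested with tariquidar.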
On the % scale 0 is the no-effect control and ±100 the full control effect; potency means the concentration at half of the fitted maximal effect.

| Structure (SMILES) | outcome | Potency | activity change, negative = cytotoxicity |
| --- | --- | --- | --- |
| CC1=C(c2ccc(NC(=O)c3c(F)cccc3F)cc2)CN(c2nccs2)CC1 | inactive | – | – |
| C=CC(=O)Nc1cccc(Nc2nc(Nc3ccc(NC4CN(CCF)C4)cc3OC)ncc2C(F)(F)F)c1 | – | 10.3 µM (active) | – |
| C1=C/COCc2cc(ccc2OCCN2CCCC2)Nc2nccc(n2)-c2cccc(c2)COC/1 | – | 4.61 µM (active) | – |
| COc1cc2ncnc(Oc3ccc(CC(=O)Nc4cnn(C(C)C)c4)cc3)c2cc1OC | – | – | -1.91% (inactive) |
| Nc1nc(Nc2ccc3c(c2)CCC(N2CCCC2)CC3)nn1-c1cc2c(nn1)-c1ccccc1CCC2 (stereo not drawn) | – | 11.6 µM (active) | – |
| NC(=O)c1ccccc1Nc1ccnc(Nc2cccc(O)c2)n1 | – | 1.3 µM (active) | – |
| CCN(Cc1ccccc1)C(=O)Cn1c(=O)n(C)c2cnc(-c3ccccc3)nc21 | inactive | – | – |
| CC1(C)CCC2(C(=O)OC3OC(COC4OC(CO)C(O)C(O)C4O)C(O)C(O)C3O)CCC3(C)C(=CCC4C5(C)CCC(OC6OCC(O)C(O)C6O)C(C)(C)C5CCC43C)C2C1O (stereo not drawn) | inactive [at 9.29 µM] | – | – |
| C=CC(=O)N1CCC(Oc2cc3c(Nc4ccc(Cl)c(Cl)c4F)ncnc3cc2OC)CC1 | – | 13 µM (active) | – |
| N#Cc1ccc2ncnc(NCCc3ccccc3)c2c1 | – | 16.4 µM (active) | – |
| C=C1CC[C@@H]2[C@](C)(CO)[C@H](O)CC[C@@]2(C)[C@@H]1C/C=C1/C(=O)OCC1OC(=O)/C(=C/CO)C(O)C[C@@H]1C(=C)CC[C@@H]2[C@](C)(CO)[C@H](O)CC[C@]21C (stereo partly drawn) | inactive [at 17.4 µM] | – | – |
| O=C([C@@H](Cc1cccc(C(F)(F)F)c1)NS(=O)(=O)c1cc(F)c2c(c1)CCNC2)N1CCCC1 | inactive | – | – |
| O=C(O)CCc1nccc2c1[nH]c1ccccc12 | inactive | – | – |
| Nc1nc2c(nc(Br)n2[C@@H]2O[C@@H]3COP(=O)(O)O[C@H]3[C@H]2O)c(=O)[nH]1 | inactive | – | – |
| CC(C)(C)Sc1c(CC(C)(C)C(=O)O)n(Cc2ccc(Cl)cc2)c2ccc(OCc3ccc4ccccc4n3)cc12 | inactive | – | – |
| CCOC(=O)CCNc1cc(N2CCc3ccccc3CC2)nc(-c2cccnc2)n1 | inactive | – | – |
| Cc1nc(C(=O)N2CCC[C@H]2Cc2nnc(-c3ccccc3)o2)c(-c2ccccc2F)s1 | inactive | – | – |
| C/C=C(/C=C(C)/C=C/C=C/C=C(\C)C(=O)C12OC1C(O)(CCO)NC2=O)C(=O)OC (stereo not drawn) | inactive [at 17.4 µM] | – | – |
| COc1cc(C(C)=O)c(OC)c2c1OC(C)(C)C=C2 | inactive | – | – |

| Structure (SMILES) | outcome | Potency | activity change, negative = cytotoxicity |
| --- | --- | --- | --- |
| C=C1C(=O)O[C@@H]2/C=C(\C)CC/C=C(/C=O)[C@H](OC)[C@@H](OC(=O)C(C)C)[C@@H]12 | inactive | – | – |
| CCC(C)/C=C(C)/C=C/C1=CC2=C(Cl)C(=O)C(C)(OC(C)=O)C(=O)C2(O)C(OC)O1 (stereo not drawn) | inactive [at 17.4 µM] | – | – |
| C=C1C(=O)O[C@@H]2/C=C(\CO)CC/C=C(/C=O)C[C@H](O)[C@@H]12 | inactive | – | – |
| CC1(C)CCCC2(C)C1C(OC(=O)/C=C/C=C/C=O)C=C1COC(=O)C12O (stereo not drawn) | inactive [at 17.4 µM] | – | – |
| C=C1C(=O)OC[C@@H]1C/C=C(\C)CC1CC(C)C(=O)O1 (stereo partly drawn) | inactive | – | – |
| CC1(C)C2CCC(CO[C@@H]3O[C@H](CO[C@@H]4OC[C@](O)(CO)[C@H]4O)[C@@H](O)[C@H](O)[C@H]3O)C1C2 (stereo partly drawn) | inactive [at 17.4 µM] | – | – |
| O=C(CSc1nc2ccccc2c(=O)n1-c1ccccc1)Nc1ccc2c(c1)CCC2 | inactive | – | – |
| CC1OC2OC(=O)C3(C)CC4C5(CO5)C5=CC(=O)OC(C)(C)C5=CC(=O)C4(C)C(C1=O)C23 (stereo not drawn) | inactive [at 17.4 µM] | – | – |
| C#Cc1cccc(Nc2nc3cc(C(=O)O)ccc3c3cncnc23)c1 | – | 5.8 µM (active) | – |
| C=C1C(=O)OC2/C=C(\CO)CC/C=C(\C=O)C(OC)C(OC(=O)C(C)CC)C12 (stereo not drawn) | inactive [at 17.4 µM] | – | – |
| COC(CCc1ccc(O)cc1)CC(=O)CCc1ccc(O)cc1 (stereo not drawn) | inactive | – | – |
| COc1cccc(CN(C(=O)CC(C)(C)C)[C@H]2C[C@H](C(=O)N3CCNCC3)N(Cc3ccc4c(c3)OCO4)C2)c1 | inactive | – | – |
| CC1(CO)CC(O)[C@]2(C(=O)O)CCC34CC3(C=CC3[C@]5(C)C(CC[C@]34C)C(C)(CO)[C@@H](O)[C@H](O)[C@@H]5O)C2C1 (stereo partly drawn) | inactive [at 17.4 µM] | – | – |
| CC1(C)CC[C@]2(C(=O)O)[C@H](O)C[C@]3(C)C(=CCC4[C@@]5(C)CC[C@H](O[C@@H]6O[C@H](CO[C@@H]7OC[C@H](O)[C@H](O)[C@H]7O[C@@H]7OC[C@H](O)[C@H](O)[C@H]7O)[C@@H](O)[C@H](O)[C@H]6O)C(C)(C)C5CC[C@]43C)[C@@H]2C1 (stereo partly drawn) | inactive [at 9.29 µM] | – | – |
| C=C1C(=O)O[C@@H]2[C@H]1CC[C@H](C)[C@]1(CCC(=O)O1)C2(C)O (stereo partly drawn) | inactive | – | – |
| CCN(Cc1cc(Nc2nc(C)cn3c(-c4cn[nH]c4)cnc23)sn1)C(C)(C)CO | – | 0.0103 µM (active) | – |
| COc1cc(/C=C2\CC[C@H]3COC[C@@H](c4cc(F)c(F)c(F)c4)N3C2=O)ccc1-n1cnc(C)c1 | inactive | – | – |
| COc1ccc(-c2c(C)nn3c(NCCN4CCOCC4)cc(C)nc23)cc1OC | inactive | – | – |
| COC1C(OC(=O)/C=C/C=C/C=C/C=C/C(=O)O)CCC2(CO2)C1C1(C)OC1CC=C(C)C (stereo not drawn) | inactive [at 17.4 µM] | – | – |
